This note sets out measurements from the supplement of paper PMC6555819.

Experiment in all cases: PBM binding z-score (relative to random genomic background probes); higher = stronger binding; sequences stand for … in GC…GCGATTGACAGCGTAGAATGAAGG
Assay [1] concerns RARb homodimer (NR concentration 270 nM). The method in brief:
(§1)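 Random background probes are the reference for binding z-scores. These scores derive from regression-normalized fluorescence on custom Agilent 4×180K protein-binding microarrays incubated 1 h with ligand-free nuclear receptor dimers. Binding was detected with antibodies against each partner (one per run).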

Assay [2] deals with RARg:RXRa (NR concentration 270 nM, RXRa partner concentration 90 nM). The method in brief: as §1
Assay [3] concerns RARg homodimer (NR concentration 270 nM). In short, it runs like this:
as §1

For assay [4], the system named is RXRa DBDmut IVT, anti-RXR (DBD mutation: RXRa K156A/R161A, NR concentration 90 nM). In short, it runs like this: as §1
Assay [5] relates to RXRa homodimer (NR concentration 180 nM). The method in brief: as §1
For assay [6], the system named is THRa:RXRa (NR concentration 90 nM, RXRa partner concentration 90 nM). In short, it runs like this: as §1
The subject of assay [7] is THRa homodimer (NR concentration 90 nM). In short, it runs like this:
as §1

In assay [8] the test system is VDR homodimer (NR concentration 270 nM). The method in brief:
as §1

ATGGAAAGGTCGACGAGGTGAGTATACACCGTTT: the PBM binding z-score is 3.01 in assay [1]; 4.09 in assay [2]; 4.05 in assay [3]; 0.942 in assay [4]; 4.19 in assay [5]; 3.7 in assay [6]. The PBM binding z-score was found to be 0.967 in assay [7] and 0.927 in assay [8].
Regarding CGAACTAGGTCAAGAGGTCAAAGTCCGCTTCCCG, the PBM binding z-score in assay [1] came out at 5.66; in assay [2], 8.2; in assay [3], 7.63; in assay [4], 2.69; in assay [5] it was 8.43; in assay [6], 4.34. In addition, the results for the PBM binding z-score in assay [7] and in assay [8] were 2.51 and 3.88, respectively.
As for CGTCCAAGGTCAGCATGTCAGTGAAAGCGACGTG, the PBM binding z-score in assay [1] is 3.99; in assay [2], 5.21; in assay [3], 6; in assay [4], 2.51; in assay [5] it was 4.01; in assay [6], 3.54. The PBM binding z-score in assay [7] worked out at 2.02; in assay [8], 0.761.
In the case of TCTCGGAGGACGCGAAAGGTCAGAGCTCGACATC, the PBM binding z-score in assay [1] is 4.26; in assay [2], 4.31; in assay [3], 4.12; in assay [4], 0.446; in assay [5] it was 4.2; in assay [6], 3.01. Besides, the values for the PBM binding z-score in assay [7] and in assay [8] were 0.235 and 0.581, respectively.
As for CTACCAAGGTGTACAAGGTCGTTGATTACTATTC, the PBM binding z-score in assay [1] was 1.21; in assay [2], 0.657; in assay [3] it was 0.16; in assay [4], 1.14; in assay [5], 0.934; in assay [6], 1.99. Also, the PBM binding z-score in assay [7] was found to be 1.32; in assay [8] it was 2.13.
As for CTCGAAAGGTCGTGCTCAGCTGAGTATACCAAAC, the PBM binding z-score in assay [1] was determined as 2.34; in assay [2], 4.28; in assay [3], 3.82; in assay [4] it was 2.32; in assay [5] it was 4.89; in assay [6] it was 2.19. In addition, the PBM binding z-score in assay [7] was -0.199; in assay [8], 0.89.
ATCGAAAGGTCGAAGGTGAGTATACCCACCCGAA: the PBM binding z-score in assay [1] came out at 2.51; in assay [2], 4.29; in assay [3], 3.81; in assay [4] it was 0.771; in assay [5] it was 5.16; in assay [6] it was 2.27. Further, the PBM binding z-score is -0.0349 in assay [7] and 0.804 in assay [8].
On to CTCGAAAGGTCGGTTGAGGTGAGGATACGGATAA, for which the PBM binding z-score is 2.54 in assay [1]; 3.23 in assay [2]; 2.94 in assay [3]; 0.698 in assay [4]; 2.43 in assay [5]; 5.04 in assay [6]. For the same sequence, the results for the PBM binding z-score in assay [7] and in assay [8] were 2.21 and 0.231, respectively.
As for GCTAGCAGGCCCTTTGGGTCACTCAATGACGGGC, the PBM binding z-score in assay [1] was 1.29; in assay [2], 0.49; in assay [3], 0.718; in assay [4] it was -0.714; in assay [5] it was 0.498; in assay [6] it was 1.67. Moreover, the figures for the PBM binding z-score in assay [7] and in assay [8] were 0.25 and -0.37, respectively.
Turning to AGAATGAGGTTAAGGTCAGGGAAACAGAATACAT, the PBM binding z-score in assay [1] was 4.1; in assay [2] it was 4.97; in assay [3] it was 4.67; in assay [4] it was 1.43; in assay [5] it was 4.93; in assay [6], 4.39. Further, the values for the PBM binding z-score in assay [7] and in assay [8] were 4.62 and 2.36, respectively.
As for CGTCCAAGGTCAATGCTAGGTCAGCGAAAGCATT, the PBM binding z-score in assay [1] was found to be 4.51; in assay [2], 7.74; in assay [3], 7.14; in assay [4] it was 3.47; in assay [5] it was 5.38; in assay [6] it was 4.61. Moreover, the PBM binding z-score came out at 3.1 in assay [7] and 3.23 in assay [8].
Regarding CCTACTGGGCCATTCTGAGGTCATTGATCATATG, the PBM binding z-score worked out at 3.32 in assay [1]; 3.38 in assay [2]; 1.96 in assay [3]; 1.23 in assay [4]; 2.4 in assay [5]; 4.22 in assay [6]. In addition, the PBM binding z-score in assay [7] is 4.5; in assay [8], 3.8.
In the case of CCTGCTAGGTCATGGTCACCTAATCTACAGTATG, the PBM binding z-score amounted to 3.43 in assay [1]; 4.1 in assay [2]; 4.93 in assay [3]; 1.77 in assay [4]; 3.5 in assay [5]; 3.13 in assay [6]. The PBM binding z-score in assay [7] was 1.78; in assay [8], 0.622.
On to CGTACTAGGTCATCCAGGACAGTGAATACATTGA, for which the PBM binding z-score in assay [1] came to 3.35; in assay [2] it was 3.73; in assay [3], 4.47; in assay [4] it was 2.15; in assay [5] it was 2.67; in assay [6], 3.76. The PBM binding z-score in assay [7] was found to be 2.4; in assay [8], 1.81.
For ATCTCTAGGTACCAAGTTCAGTGAAAGAGAGGAC, the PBM binding z-score in assay [1] turned out to be 1.51; in assay [2], 0.686; in assay [3], 0.865; in assay [4], 1.27; in assay [5] it was 0.546; in assay [6] it was 0.926. Further, the figures for the PBM binding z-score in assay [7] and in assay [8] were 0.692 and 2.26, respectively.
